Experimental data reported in PubChem BioAssay (NCI).
About 83,000 compounds went through this panel and 20% of them were active in at least one assay; those are over-represented in the sample as a whole.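 Plates (96-well) were seeded with cells, treated with compound at one concentration, and incubated for 48 hours before percent growth was determined.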 The source made the active and inactive calls. The calls were made as follows: active = growth percent below 10; inactive = the rest.

Experiments:
Assay in all cases: NCI-60 one-dose screen, 48 h (100 = growth as untreated, 0 = no growth, -100 = all killed)
Conditions in all cases: 10 µM unless noted
DU-145 prostate = tested on: DU-145 prostate
K-562 leukemia = tested on: K-562 leukemia
MALME-3M melanoma = tested on: MALME-3M melanoma
MDA-MB-231 breast = tested on: MDA-MB-231 breast
RXF 393 renal = tested on: RXF 393 renal
SF-268 CNS = tested on: SF-268 CNS
SF-295 CNS = tested on: SF-295 CNS
SF-539 CNS = tested on: SF-539 CNS
UACC-257 melanoma = tested on: UACC-257 melanoma
M14 melanoma = tested on: M14 melanoma

Measured: growth

CCOC(=O)c1cc(C#N)n2ccc3ccccc3c12
inactive: DU-145 prostate 103% | K-562 leukemia 106% | MALME-3M melanoma 104% | MDA-MB-231 breast 102% | RXF 393 renal 98.9% | SF-268 CNS 94.2% | SF-295 CNS 96.5% | SF-539 CNS 98.7% | UACC-257 melanoma 104% | M14 melanoma 108%

Cn1ccc2c1CC1CN(Cc3ccco3)C(=O)C1C2C(=O)O (stereo not given)
inactive: DU-145 prostate 89.2% | K-562 leukemia 97.4% | MALME-3M melanoma 98.5% | MDA-MB-231 breast 97.1% | RXF 393 renal 111% | SF-268 CNS 92.6% | SF-295 CNS 100% | SF-539 CNS 96.3% | UACC-257 melanoma 97% | M14 melanoma 103%

Brc1ccc(Nc2csc(-c3ccccn3)n2)cc1
inactive: DU-145 prostate 94.6% | K-562 leukemia 84.5% | MALME-3M melanoma 99.4% | MDA-MB-231 breast 81.9% | RXF 393 renal 106% | SF-268 CNS 90.9% | SF-295 CNS 88.8% | SF-539 CNS 95% | UACC-257 melanoma 111% | M14 melanoma 93.3%

O=C(Nc1ccccc1C(=O)N/N=C(\c1ccccc1)c1ccccn1)c1ccc(F)cc1
active: SF-539 CNS 9.35% | UACC-257 melanoma 2.87% | M14 melanoma -23.3%
inactive: DU-145 prostate 23.5% | K-562 leukemia 12.8% | MALME-3M melanoma 35.6% | MDA-MB-231 breast 36.6% | RXF 393 renal 37.2% | SF-268 CNS 19.2% | SF-295 CNS 20.9%

COc1cc(C2C3CC4CCCC[C@H]4N3[C@@]3(C(=O)Nc4cc(Cl)ccc43)C2C(=O)c2nc3ccccc3[nH]2)cc(OC)c1OC (stereo not given in full)
inactive: DU-145 prostate 80.5% | K-562 leukemia 40.5% | MALME-3M melanoma 56.6% | MDA-MB-231 breast 76.8% | RXF 393 renal 51.1% | SF-268 CNS 67.3% | SF-295 CNS 45.5% | SF-539 CNS 70.1% | UACC-257 melanoma 61.6% | M14 melanoma 52%

O=[N+]([O-])c1ccc(NC(=S)N/N=C/c2cc3ccccc3n3nnnc23)cc1
active: SF-539 CNS 9.9%
inactive: DU-145 prostate 64.1% | K-562 leukemia 12.5% | MALME-3M melanoma 71.9% | MDA-MB-231 breast 61.2% | RXF 393 renal 30.1% | SF-268 CNS 38.3% | SF-295 CNS 18.9% | UACC-257 melanoma 90.2% | M14 melanoma 75.5%

Cc1c(C(=O)NCCC(=O)NO)sc2ncnc(Nc3ccc(NC(=O)Nc4cccc(C(F)(F)F)c4)cc3)c12
inactive: DU-145 prostate 105% | K-562 leukemia 104% | MALME-3M melanoma 112% | MDA-MB-231 breast 105% | RXF 393 renal 104% | SF-268 CNS 93.4% | SF-295 CNS 91.8% | SF-539 CNS 79% | UACC-257 melanoma 108% | M14 melanoma 107%

N#C/C(=C\c1ccc(Cl)cc1)n1nnc2cc(F)c(F)cc21
active: RXF 393 renal -18.6% | SF-539 CNS 3.56%
inactive: DU-145 prostate 14% | K-562 leukemia 11.5% | MALME-3M melanoma 14.8% | MDA-MB-231 breast 11.9% | SF-268 CNS 35.7% | SF-295 CNS 86% | UACC-257 melanoma 27.7% | M14 melanoma 11.1%

Cc1c(C(=O)NCCC(=O)NO)sc2ncnc(Nc3ccc(F)c(Cl)c3)c12
inactive: DU-145 prostate 111% | K-562 leukemia 113% | MALME-3M melanoma 113% | MDA-MB-231 breast 103% | RXF 393 renal 102% | SF-268 CNS 96.5% | SF-295 CNS 96.1% | SF-539 CNS 98% | UACC-257 melanoma 99.7% | M14 melanoma 105%

Cn1ccnc1C(=O)/C=C/c1ccc(CC(=O)Nc2ccc(F)cc2)cc1
active: DU-145 prostate -15.6% | K-562 leukemia 5.72% | SF-539 CNS 2.33%
inactive: MALME-3M melanoma 90.4% | MDA-MB-231 breast 30.1% | RXF 393 renal 35.6% | SF-268 CNS 10% | SF-295 CNS 37.1% | UACC-257 melanoma 85.3% | M14 melanoma 81.1%

N/C(=N\C(N)=N\c1nc2ccccc2s1)c1ccnc(Br)c1
active: SF-295 CNS 5.59% | SF-539 CNS 8.41%
inactive: DU-145 prostate 42.7% | K-562 leukemia 14% | MALME-3M melanoma 64.5% | MDA-MB-231 breast 51.7% | RXF 393 renal 15.7% | SF-268 CNS 50% | UACC-257 melanoma 46.2% | M14 melanoma 21.5%

CCN(CC)CCOc1ccc(NC(=O)C(C(C)C)N2C(=O)/C(=C/c3ccc(Br)cc3)SC2=S)cc1 (stereo not given)
active: K-562 leukemia -64.8% | MALME-3M melanoma -34.4%
inactive: DU-145 prostate 73% | MDA-MB-231 breast 50.7% | RXF 393 renal 71.6% | SF-268 CNS 76.6% | SF-295 CNS 101% | SF-539 CNS 88.2% | UACC-257 melanoma 93.5% | M14 melanoma 75.8%

O=C(/C=C(/C=C/c1csc2ccccc12)OB(F)F)/C=C/c1csc2ccccc12
active: MALME-3M melanoma 9.2% | MDA-MB-231 breast 2.45% | RXF 393 renal -28.4% | SF-268 CNS 5.79% | M14 melanoma 8.88%
inactive: DU-145 prostate 28.5% | K-562 leukemia 23.2% | SF-295 CNS 87% | SF-539 CNS 40.8% | UACC-257 melanoma 57.7%

N#CC1=C(/N=C/c2ccccc2)Oc2c(ccc3ccccc23)C1c1ccc([N+](=O)[O-])cc1 (stereo not given)
inactive: DU-145 prostate 96% | K-562 leukemia 90.7% | MALME-3M melanoma 96.6% | MDA-MB-231 breast 72.7% | RXF 393 renal 98.2% | SF-268 CNS 89.2% | SF-295 CNS 98.5% | SF-539 CNS 95.1% | UACC-257 melanoma 97.1% | M14 melanoma 102%

COc1ccc(C(=O)c2cc(OC)c(OC)c(OC)c2)cc1O
inactive: MALME-3M melanoma 35.2% | MDA-MB-231 breast 24.8% | SF-268 CNS 29.3% | UACC-257 melanoma 69.3%
active: DU-145 prostate 9.94% | K-562 leukemia 8.98% | RXF 393 renal 0.69% | SF-295 CNS -8.79% | SF-539 CNS -22.1% | M14 melanoma -3.92%

COC(=O)C1=C(C(=O)ON)[C@@H]2C=C[C@@]1([C@@H](Cc1ccccc1)Nc1ccccc1)O2
inactive: DU-145 prostate 80% | MDA-MB-231 breast 106% | RXF 393 renal 91.1% | SF-268 CNS 93.9% | SF-295 CNS 105% | SF-539 CNS 93.8% | UACC-257 melanoma 94.8% | M14 melanoma 95.3%
active: K-562 leukemia -9.92% | MALME-3M melanoma -68.8%

CCOC(=O)c1cc(C(=O)c2ccc(OC)cc2)n2ccc(/C=C/c3cc[n+](CC(=O)c4ccc(OC)cc4)cc3)cc12
inactive: DU-145 prostate 75% | MALME-3M melanoma 92.1% | MDA-MB-231 breast 72.1% | RXF 393 renal 99.9% | SF-268 CNS 94.5% | SF-295 CNS 104% | SF-539 CNS 92.9% | UACC-257 melanoma 111% | M14 melanoma 75.4%
active: K-562 leukemia -15.2%

CCCCCCNC(=O)Oc1ccc(/C(=C(\C)c2ccccc2)c2ccc(OCCCN(C)C)cc2)cc1
active: K-562 leukemia 3.9%
inactive: DU-145 prostate 99.6% | MALME-3M melanoma 54% | MDA-MB-231 breast 82.7% | RXF 393 renal 75.4% | SF-268 CNS 79.4% | SF-295 CNS 93.7% | SF-539 CNS 79.4% | UACC-257 melanoma 86.2% | M14 melanoma 40.1%

Nc1n[nH]c2cccc(C#Cc3cccc(C(=O)Nc4cc(CN5CCOCC5)cc(C(F)(F)F)c4)c3)c12
inactive: DU-145 prostate 58.9% | MDA-MB-231 breast 19.6% | RXF 393 renal 24% | SF-268 CNS 41.9% | SF-295 CNS 54.6% | UACC-257 melanoma 33%
active: K-562 leukemia 4.98% | MALME-3M melanoma 0.564% | SF-539 CNS 8.6% | M14 melanoma 6.89%

S=c1cc(S)c2cc(Br)ccc2[nH]1
inactive: DU-145 prostate 105% | K-562 leukemia 94.9% | MALME-3M melanoma 98.4% | MDA-MB-231 breast 81.5% | RXF 393 renal 111% | SF-268 CNS 99% | SF-295 CNS 100% | SF-539 CNS 97.7% | UACC-257 melanoma 87.1% | M14 melanoma 90%

Cc1ccc(NC(C(=O)c2ccccc2)c2ccccc2)cc1 (stereo not given)
active: MALME-3M melanoma -2.02%
inactive: DU-145 prostate 58.2% | K-562 leukemia 46.5% | MDA-MB-231 breast 72.4% | RXF 393 renal 95.2% | SF-268 CNS 68.6% | SF-295 CNS 53.2% | SF-539 CNS 78.4% | UACC-257 melanoma 10.5% | M14 melanoma 77.6%

COc1ccc2[nH]c(O)c(/C=c3/cc4c(c(-c5ccc(F)cc5)n3)=Nc3ccccc3-4)c2c1
inactive: DU-145 prostate 76.6% | K-562 leukemia 23.5% | MALME-3M melanoma 114% | MDA-MB-231 breast 32.2% | RXF 393 renal 81.5% | SF-268 CNS 79.3% | SF-295 CNS 86.9% | SF-539 CNS 89.5% | UACC-257 melanoma 113% | M14 melanoma 92.3%
